{"source": "PubChem BioAssay", "note": "Values without a mark were called inactive. The source made the active and inactive calls.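 The calls were made as follows: active = mean inhibition over 43.08%, the solvent-only control mean plus 3 SD; inactive = the rest.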", "data": [{"target": "Nuclear receptor coactivator 3 (Homo sapiens) (UniProt Q9Y6Q9)", "sequence (Q9Y6Q9 whole entry, looked up, the tested form may be a part)": "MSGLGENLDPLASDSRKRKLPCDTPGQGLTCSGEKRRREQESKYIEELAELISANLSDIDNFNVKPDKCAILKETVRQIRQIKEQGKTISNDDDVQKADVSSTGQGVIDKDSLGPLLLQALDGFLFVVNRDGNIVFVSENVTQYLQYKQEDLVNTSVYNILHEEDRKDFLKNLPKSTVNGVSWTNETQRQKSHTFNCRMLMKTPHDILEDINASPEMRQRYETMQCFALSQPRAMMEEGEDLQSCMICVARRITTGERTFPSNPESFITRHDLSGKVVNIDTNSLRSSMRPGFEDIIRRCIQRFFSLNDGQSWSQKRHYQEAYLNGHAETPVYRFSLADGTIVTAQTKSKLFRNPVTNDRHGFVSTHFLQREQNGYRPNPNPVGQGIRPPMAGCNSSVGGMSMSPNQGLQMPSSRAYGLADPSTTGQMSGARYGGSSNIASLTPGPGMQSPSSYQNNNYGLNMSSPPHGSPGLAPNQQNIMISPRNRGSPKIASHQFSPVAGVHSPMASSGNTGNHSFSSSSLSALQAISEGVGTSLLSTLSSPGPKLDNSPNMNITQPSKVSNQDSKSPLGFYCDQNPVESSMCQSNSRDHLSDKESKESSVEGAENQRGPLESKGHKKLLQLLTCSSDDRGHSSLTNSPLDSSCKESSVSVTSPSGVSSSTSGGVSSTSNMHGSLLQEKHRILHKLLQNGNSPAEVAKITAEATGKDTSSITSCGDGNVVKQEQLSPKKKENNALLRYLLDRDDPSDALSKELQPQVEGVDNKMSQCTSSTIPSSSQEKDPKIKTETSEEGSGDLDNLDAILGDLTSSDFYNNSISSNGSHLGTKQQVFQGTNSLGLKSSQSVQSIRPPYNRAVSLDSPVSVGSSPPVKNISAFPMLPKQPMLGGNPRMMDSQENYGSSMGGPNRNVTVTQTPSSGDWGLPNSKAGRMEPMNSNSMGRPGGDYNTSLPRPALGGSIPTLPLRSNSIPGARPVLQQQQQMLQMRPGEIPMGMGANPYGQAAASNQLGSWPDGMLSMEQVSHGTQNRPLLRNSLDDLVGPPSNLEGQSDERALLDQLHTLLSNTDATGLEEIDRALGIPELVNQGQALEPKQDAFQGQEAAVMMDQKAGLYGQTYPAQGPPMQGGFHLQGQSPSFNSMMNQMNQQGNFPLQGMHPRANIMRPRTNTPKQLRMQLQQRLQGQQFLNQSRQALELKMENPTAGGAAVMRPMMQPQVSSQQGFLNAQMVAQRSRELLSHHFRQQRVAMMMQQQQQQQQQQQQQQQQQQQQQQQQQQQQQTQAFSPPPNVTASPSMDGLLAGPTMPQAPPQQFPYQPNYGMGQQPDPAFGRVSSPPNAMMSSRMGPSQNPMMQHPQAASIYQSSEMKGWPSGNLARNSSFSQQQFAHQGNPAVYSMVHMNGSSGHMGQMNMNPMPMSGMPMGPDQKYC", "assay": "SRC3 coactivator transcriptional activity inhibitors, confirmation, cell-based, luminescence, quadruplicate (AID 588792);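 also: 0% = DMSO treated cells and 100% = gossypol at 36 µM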", "conditions": "HEK293 GAL4-SRC3 luciferase reporter, at 3.6 µM, active compounds read high", "values": [{"compound": "NC(=S)Nc1cc(Cl)cc(Cl)c1", "inhibition": "23.7%"}, {"compound": "Cc1cccc(C)c1OCC(=O)N(Cc1cccs1)C1CCS(=O)(=O)C1", "note": "(stereo not given)", "inhibition": "8.07%"}, {"compound": "CC(Oc1ccc(Cl)cc1)C(=O)NCCN1C(=O)S/C(=C\\c2cccnc2)C1=O", "note": "(stereo not given)", "inhibition": "4.29%"}, {"compound": "COC(=O)c1ccc(S(=O)(=O)NCc2ccc(S(N)(=O)=O)cc2)o1", "inhibition": "-5.84%"}, {"compound": "CC(=O)Nc1cccc(C(=O)/C=C/c2ccc(Br)cc2)c1", "inhibition": "10.8%"}, {"compound": "COc1ccc2c(c1)-c1c(ssc1=S)C(C)(C)N2S(=O)(=O)c1ccc(C)cc1", "inhibition": "2.95%"}, {"compound": "C[C@H](NS(=O)(=O)c1ccc(Cl)cc1)C(=O)OCC(=O)NC(=O)Nc1ccc2c(c1)OCCO2", "inhibition": "-39.7%"}, {"compound": "Cc1c(Cl)cccc1NC(=O)Nc1ccccc1C(N)=O", "inhibition": "29.1%"}, {"compound": "Cc1ccc(CNC(=O)CCc2ccc(S(=O)(=O)NC3CCCCC3)cc2)cc1", "inhibition": "0.11%"}, {"compound": "COC(=O)c1cc(S(=O)(=O)NCCc2ccc(Cl)cc2)c[nH]1", "inhibition": "29.2%"}, {"compound": "CC(=O)c1c(C)[nH]c(C(=O)Nc2ccc(Cl)c(S(=O)(=O)N3CCOCC3)c2)c1C", "inhibition": "18.6%"}, {"compound": "O=C(CN1C(=O)c2ccccc2S1(=O)=O)c1ccc(F)cc1", "inhibition": "-13.1%"}, {"compound": "CCN1C/C(=C/c2ccc(N3CCOCC3)cc2)C(=O)/C(=C/c2ccc(N3CCOCC3)cc2)C1", "inhibition": "40.8%"}, {"compound": "Cc1[nH]n(-c2ccccc2)c(=O)c1/C=N/Nc1nncc(-c2ccccc2)n1", "inhibition": "74.3% (active)"}, {"compound": "CCN(CC)S(=O)(=O)c1cccc(NC(=O)C2SC(=Nc3ccc(C)cc3C)C(C(=O)NC(C)COC)=C2N)c1", "note": "(stereo not given)", "inhibition": "6.35%"}]}]}
